The results in this text go back to PMC5540273 (PLoS ONE, 2017).

Conditions in all cases: concentration: 1 μM, replicates: in singlicate; n = 1
Assay [1] has as its system NEK3.
Assay [2] concerns NEK4.
Assay [3] deals with NEK5.
For assay [4], the system named is NEK6.
The test system of assay [5] is NEK7.
Assay [6] deals with NEK9.
The subject of assay [7] is T1, NIK.
T1 construct: gene MAP3K14

Assay [8] deals with T2, NIM1.
T2 construct: gene MGC42105

The test system of assay [9] is NLK.
Assay [10] concerns T3, OSR1.
T3 construct: gene OXSR1
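Further: KINOMEscan kinase panel screen.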

Regarding `Cl.Cl.c1ccc(-c2cc3ccncc3cc2OC2CCNCC2)cc1` [GSK1122999], the “%Inh” value was 0% in [1]; 2% in assay [2]; 22% in assay [3]; 0% in assay [4]; 4% in assay [5]; 28% in assay [6]. Moreover, the “%Inh” value is recorded as 3% in [7], 12% in [8], 15% in assay [9] and 8% in assay [10].
Turning to `CN1c2ccc(-c3ccc(C(=O)NCCO)cc3)cc2-c2[nH]ncc2S1(=O)=O`, the “%Inh” value was 45% in [1]; 0% in assay [2]; 0% in [3]; 0% in assay [4]; 0% in [5]; 8% in assay [6]. Besides, the “%Inh” value in assay [7] came to 37%; in assay [8] it was 0%; in assay [9] it was 0%; in assay [10], 0%.
Turning to `FC(F)(F)c1cc(Nc2nccc(-c3c(-c4ccc(Cl)cc4)nn4ncccc34)n2)ccc1Cl` [GW829351], the “%Inh” value in assay [1] is recorded as 2%; in assay [2], 0%; in [3], 0%; in assay [4], 0%; in assay [5], 0%; in [6], 0%. For the same compound, the “%Inh” value in [7] was found to be 4%; in assay [8] it was 0%; in assay [9], 29%; in [10] it was 0%.
Consider `FC(F)(F)c1ccc(-c2cc(-c3c[nH]nc3-c3ccccn3)ccn2)cc1` [GW599550], for which the “%Inh” value in [1] was found to be 4%; in assay [2], 0%; in assay [3], 0%; in assay [4], 0%; in [5] it was 6%; in assay [6], 52%. The “%Inh” value is reported as 0% in [7], 11% in assay [8], 22% in [9] and 0% in [10].
For the compound `Cc1cc(N2CCC(NS(=O)(=O)c3ccc(F)cc3)CC2)nc(Nc2cccc(C#N)c2)n1.O=C(O)C(F)(F)F` [GSK1653537], the “%Inh” value in [1], in [2], in assay [3], in [4], in assay [5] and in assay [6] was 0% throughout. The “%Inh” value in assay [7] was 0%; in assay [8], 18%; in assay [9] it was 35%; in assay [10] it was 6%.
Take `Cl.c1ccc(Cn2ccc3cc(Nc4ncnc5ccccc45)ccc32)cc1` [GW275568]: the “%Inh” value is 12% in assay [1]; 5% in assay [2]; 28% in [3]; 0% in [4]; 9% in assay [5]; 24% in [6]. In addition, the “%Inh” value in assay [7] is given as 0%; in assay [8], 10%; in assay [9], 20%; in assay [10], 1%.
On to `CC(=O)Nc1n[nH]c2ncc(-c3ccccc3)cc12` [SB-548492], for which the “%Inh” value in assay [1] turned out to be 20%; in assay [2], 25%; in assay [3], 5%; in assay [4], 8%; in assay [5], 19%; in assay [6], 7%. In addition, the “%Inh” value came to 3% in assay [7], 100% in assay [8], 24% in assay [9] and 9% in assay [10].
Turning to `CCc1nc(-c2cccc(C)c2)c(-c2ccnc(NC(=O)c3ccccc3)c2)s1`, the “%Inh” value is on record as 27% in [1]; 0% in [2]; 2% in [3]; 28% in assay [4]; 16% in [5]; 13% in assay [6]. The “%Inh” value is on record as 22% in [7], 11% in assay [8], 23% in assay [9] and 10% in assay [10].
Regarding `Cc1ccc(O)cc1Nc1cc(C(F)(F)F)nc2ccc(-c3ccncc3)cc12` [GW630823], the “%Inh” value was 0% in assay [1]; 0% in assay [2]; 6% in assay [3]; 8% in [4]; 58% in assay [5]; 42% in [6]. Moreover, the “%Inh” value in assay [7] turned out to be 0%; in assay [8] it was 0%; in [9], 10%; in assay [10], 0%.
Take `Cc1cccc(-c2nc(Nc3ccc4[nH]nnc4c3)c3ccccc3n2)n1` [GW867587]: the “%Inh” value is reported as 22% in assay [1]; 0% in assay [2]; 2% in assay [3]; 0% in assay [4]; 0% in [5]; 0% in assay [6]. Besides, the “%Inh” value is recorded as 21% in [7], 0% in assay [8], 0% in assay [9] and 0% in assay [10].
Take `Nc1nc(-c2ccc3c(N)n[nH]c3c2)cc(N2CCC[C@@H](C(=O)Nc3ccccc3)C2)n1.O=C(O)C(F)(F)F.O=C(O)C(F)(F)F` [GSK2288359]: the “%Inh” value in assay [1] is recorded as 2%; in assay [2], 0%; in [3] it was 13%; in assay [4] it was 0%; in assay [5], 0%; in assay [6] it was 15%. Besides, the “%Inh” value in assay [7] was 0%; in assay [8] it was 8%; in assay [9] it was 0%; in assay [10] it was 3%.
Turning to `O=C(c1ccc(-c2cc(-c3c[nH]nc3-c3ccccn3)ccn2)cc1)N1CCCC1` [GW792479], the “%Inh” value was 35% in assay [1]; 0% in assay [2]; 0% in [3]; 28% in [4]; 0% in assay [5]; 0% in assay [6]. The “%Inh” value stood at 0% in [7], 4% in [8], 0% in assay [9] and 0% in [10].
Turning to `Cc1ccc(NC(=O)c2cccc(C#N)c2)cc1-c1ccc(C(=O)Nc2ccncc2)cc1` [GSK1398463], the “%Inh” value in assay [1] is recorded as 25%; in [2], 18%; in assay [3], 11%; in assay [4], 0%; in assay [5], 0%; in assay [6], 4%. Moreover, the “%Inh” value in assay [7] is reported as 0%; in [8], 8%; in [9], 1%; in assay [10] it was 31%.
With `CNc1nccc(-c2c(-c3ccc(F)cc3)ncn2CCCN2CCOCC2)n1` [SB-222516], the “%Inh” value is 17% in [1]; 2% in [2]; 100% in assay [3]; 0% in assay [4]; 0% in assay [5]; 0% in assay [6]. Also, the “%Inh” value in [7] turned out to be 47%; in assay [8], 14%; in assay [9], 0%; in [10], 27%.
For the compound `Clc1cccc(-c2nc(Nc3ccncc3)c3ccccc3n2)c1` [GW873004], the “%Inh” value is listed as 36% in assay [1]; 0% in [2]; 23% in assay [3]; 14% in assay [4]; 0% in assay [5]; 3% in assay [6]. The “%Inh” value in assay [7] was determined as 0%; in assay [8], 0%; in [9] it was 30%; in assay [10], 0%.
With `COc1ccc(-c2oc3ncnc(N)c3c2-c2ccc(OC)cc2)cc1` [SB-589132], the “%Inh” value in [1] amounted to 17%; in assay [2], 20%; in [3] it was 31%; in assay [4] it was 0%; in assay [5], 0%; in [6] it was 19%. The “%Inh” value in assay [7] worked out at 33%; in [8], 37%; in [9], 4%; in [10] it was 0%.
For `CCCc1ccc(S(=O)(=O)NC2CCN(c3ccnc(Nc4ccc(OC)cc4)n3)C2)cc1` (centres unmarked) [GSK1379737], the “%Inh” value came out at 1% in assay [1]; 10% in [2]; 15% in assay [3]; 39% in [4]; 0% in assay [5]; 0% in [6]. Further, the “%Inh” value was found to be 43% in [7], 30% in assay [8], 0% in assay [9] and 100% in assay [10].
